The panel holds about 83,000 compounds, 20% with a hit somewhere; the sample as a whole holds those more often.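 Treatment: one concentration, 48 hours, 96-well format. Scoring: percent growth, with anything below 10 considered active.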 Unmarked numbers belong to inactive results. The source made the active and inactive calls.
What follows are compounds tested on SF-295 CNS (assay: NCI-60 one-dose screen, 48 h (100 = growth as untreated, 0 = no growth, -100 = all killed)). Details: 10 µM unless noted.
Compound `O=NN(Cc1cccnc1)C(=O)NC1CCCCC1` has a growth of 80.7%. `FC(F)(F)c1cccc(CNC2CCN(CCc3ccccc3)CC2)c1` gave a growth of 81.7%. Work on `COc1ccc(CCN2C(=O)/C(=C/c3ccc(C4Oc5ccccc5C5CC(c6cccc(OC)c6)=NN54)cc3)SC2=S)cc1` (centres undefined) yielded a growth of 97.7%. `COc1cc(-c2c3c(cn2S(=O)(=O)c2ccccc2)-c2nc(N)sc2CC3)cc(OC)c1OC` was tested, and the growth was 11.2%. Compound `CCC1=C[C@@H]2CN(C1)Cc1c([nH]c3ccccc13)[C@@](C(=O)OC)(c1cc3c(cc1OC)N(C)[C@H]1[C@@](O)(C(=O)OC)[C@H](OC(C)=O)[C@]4(CC)[C@@H]5C[C@@H]5CN5CC[C@]31[C@@H]54)C2` has a growth of 20.1%. Compound `O=C(O)CCCN1C(=O)C2C3CCC(C3)C2C1=O` (centres undefined) has a growth of 109%. Compound `CCOC(=O)CSc1c(-c2ccccc2)c2cc(Cl)ccc2[nH]c1=O` has a growth of 69.6%. `COc1ccc(C2C3=C(COC3=O)N(CCO)c3cc4c(cc32)CCC4)cc1` (centres undefined) gave a growth of 16.3%. For `Cc1c(C(=O)OCCO)cc(-c2ccc(Cl)cc2)n1-c1ccc(Cl)cc1Cl`, the growth was 75.3%. `NC1C(N)C(N)C1N` (centres undefined) was tested, and the growth was 126%. In the case of `Oc1[nH]c2ccccc2c1N=Nc1nnc2n1N=C(c1ccccc1)CS2`, the growth is reported as 99.9%. With `O=NN(C(=O)NC1CCC(C(=O)O)CC1)C1CCC(C(=O)O)CC1` (centres undefined) the growth was 107%. For `Nc1ccc(-c2nn3c(CCC(=O)c4nc5ncccc5[nH]4)nnc3s2)c(O)c1`, the growth was 97.1%. `CCOc1ccc2c(c1)CN(Cc1ccc(Cl)cc1)CO2` was tested, and the growth was -7.02% (active). For `CCN(CC)CCCNc1ccnc2cc3ccccc3cc12`, the growth was -34% (active). Compound `Cc1ccc2cccc(Oc3ccc(Nc4ncnc5onc(-c6ccccc6)c45)cc3)c2n1` has a growth of 88.1%. Work on `CCCc1c(C)c2sc(=O)[nH]c2[nH]c1=O` yielded a growth of 108%. Work on `CC(C)[C@H](NC(=O)Cn1cc(C(=O)O)nn1)C(=O)O` yielded a growth of 93%. In the case of `CC1CCCCN1CCCNC(=O)c1ccc2c(c1)sc1nc(-c3ccc(F)cc3)cn12` (centres undefined), the growth is reported as 109%. `CN(C)c1ccc(/C=C/c2ccnc3c(O)cccc23)cc1` was tested, and the growth was -8% (active). Compound `NC(=O)CSc1nc(-c2ccc(F)cc2)cc(-c2ccco2)n1` has a growth of 102%. `Clc1ccc(COc2ccc(Nc3ncnc4onc(-c5ccccc5)c34)cc2)cc1` gave a growth of 93.7%. `O=S1(=O)N(Cc2ccccc2)[C@@H](Cc2ccccc2)C2O[C@H]2[C@H](Cc2ccccc2)N1Cc1ccccc1` (some centres undefined) showed a growth of 38%. Compound `COc1cc(/C=C2\CN(C)C/C(=C\c3cc(CN4CCCC4)c(O)c(OC)c3)C2=O)cc(CN2CCCC2)c1O` has a growth of 100%. `COc1cc(/C=C2\CN(S(=O)(=O)c3ccccc3)C/C(=C\c3cc(CN4CCCC4)c(O)c(OC)c3)C2=O)cc(CN2CCCC2)c1O` was tested, and the growth was -34.2% (active). In the case of `COc1ccc(-c2nc(N3CCN(C(=O)C4CCCCC4)CC3)c3c4c(sc3n2)CCCC4)cc1`, the growth is reported as -82% (active). `Nc1cccc(Nc2cc(S(=O)(=O)O)c(N)c3c2C(=O)c2ccccc2C3=O)c1` was tested, and the growth was 118%. In the case of `CCCCNc1nc(NC(C)(C)C)nc(NC(C)(C)C)n1`, the growth is reported as -19.5% (active). Work on `COc1ccc(OC)c(NC(=O)/C(C#N)=C/c2ccco2)c1` yielded a growth of 98%. For `O=c1oc2ccc(Br)cc2c(=O)n1-c1ccc(Cl)cc1F`, the growth was -58.4% (active). Compound `COc1ccc(C2=NN(/C=C3\SC(=O)NC3=Nc3ccc(F)cc3)C(c3ccc(F)cc3)C2)cc1` (centres undefined) has a growth of 90.8%. With `Nc1no[n+]([O-])c1-c1nnc2c(n1)-c1ccccc1C2=O` the growth was 86.7%. `C=CCN1C(=O)/C(=c2\sc3n(c2=O)NC2C(N=3)N(CC)C(=O)N2CC)c2ccccc21` (centres undefined) showed a growth of 37.3%. For `O=C1/C(=C/c2ccc(O)cc2)COc2ccc(O)cc21`, the growth was 107%. In the case of `COc1cc(/C=C/C(=O)c2c(C)nc3ccccc3c2/C=C/c2ccccc2)cc(OC)c1OC`, the growth is reported as 29.8%. With `O=c1oc2ccc(F)cc2c(=O)n1-c1ccc(Cl)cc1F` the growth was -28.5% (active). In the case of `CC1(C)CC2(C)OC2C2(C1)N=NC(=Nc1ccccc1)O2` (centres undefined), the growth is reported as 65.6%. In the case of `CCN1C(=O)N(CC)C2Nn3c(s/c(=C4\C(=O)N(C(C)C)c5ccccc54)c3=O)=NC21` (centres undefined), the growth is reported as 19%. With `O=c1c(-c2nc3ccccc3[nH]2)cc2ccccc2n1Cc1cn(Cc2ccc(F)cc2)nn1` the growth was 1.67% (active).

— PubChem BioAssay (NCI)
